# Screening data from PubChem BioAssay.
# Compounds with a hit are over-represented: about 1.3% of the library has one in this group of screens.
# Mtb hypoxia rep: reduces hypoxia-regulated biosensor signal in M. tuberculosis; fluorescence inhibition, % (concentration not given with the values); 300,000 tested, 0.1% active; M. tuberculosis hypoxia-regulated fluorescent reporter, fluorescence; in the data active = fluorescence inhibition mostly above about 23%, no sharp cut-off; inactive = mostly below about 17%
# PfHsp40 yeast: rescue of PfHsp40-mediated yeast toxicity | S. cerevisiae expressing PfHsp40, growth rescue, ATP luminescence | 340,000 tested, 0.68% active | growth rescue, % at 12.5 µM | AID 504582; in the data active = growth rescue above about 28%, passing the limit was not always enough;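 note: yeast W303a lacking pdr1 and pdr3 grown in galactose medium; growth measured after three days at 30 °C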
# TcdB GH inh: blocks C. difficile toxin B glycohydrolase activity; P18177; TcdB glycohydrolase enzymatic assay, plate reader; inhibition, % at 9.99 µM; 350,000 tested, 0.24% active; in the data active = inhibition above about 10%
# RN4220 kill: kills Staphylococcus aureus RN4220 | inhibition, % (no concentration beside the values) | S. aureus RN4220 growth, OD600, 16 h | 330,000 tested, 0.33% active | AID 1259311; in the data active = inhibition above about 85%;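 note: plate controls were untreated cells for no effect and reference antibiotic for full effect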
# Sa ugtP lethal: kills S. aureus RN4220 lacking UgtP; S. aureus RN4220 ugtP deletion, OD600 growth, 16 h; growth inhibition, % (concentration not given with the values); 330,000 tested, 0.54% active; in the data active = growth inhibition above about 68%;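 note: plate controls were untreated wells for no effect and antibiotic for full effect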
# MazF activator: activators of E. coli MazEF toxin-antitoxin RNase; P0AE70; FAM/BHQ RNA-DNA oligo cleavage fluorescence, 5 h; activation, % at 20 µM; 350,000 tested, 0.32% active; in the data active = activation above about 50%
# An asterisk follows results filed as active; ? = inconclusive; . = no result given; + = active, no number.
SMILES,Mtb hypoxia rep,PfHsp40 yeast,TcdB GH inh,RN4220 kill,Sa ugtP lethal,MazF activator
CN1CCN(C(=O)c2cc(COc3ccc(F)cc3Cl)on2)CC1c1ccccc1 (configuration not stated),9,139*,0,4,6,-3
CCCCn1c(O)c(N=Nc2ccccn2)c2ccccc21,3,7,.,8,20,8
O=P1(Oc2ccccc2)OCCCS1 (configuration not stated),6,0,14*,3,2,-2
COc1cc2c(cc1NC(=O)C(C)Sc1ccc(NC(C)=O)cc1)oc1ccccc12 (configuration not stated),-4,33*,.,-18,-13,-8
CCOC(=O)C1=Nc2ccccc2C1=[N+]=[N-],.,33*,.,.,.,0
CCn1c(SCC(=O)N2CCCc3ccccc32)nnc1-c1ccoc1C,.,0,.,-1,-6,-7
CN1c2ccc(Br)cc2[C@@H]2[C@@H](CCN2C(=O)C2CCOCC2)[C@@H]1CO,.,.,-1,.,.,.
CC(C)n1cnc2c(NCc3ccccc3)cc(Cc3ccc(F)cc3)cc21,.,115*,1,.,.,-6
COc1ccc(-c2nc(N)ncc2-c2ccccc2OC)c(O)c1,10,0,13*,3,13,-3
C[C@]1(C(=O)NCCCNc2ncc(C(F)(F)F)cc2Cl)C=CC(Cc2ccccc2)N1C(=O)c1ccccc1 (some centres not stated),0,.,.,5,0,.
CN1CCS/C1=C\C=C1/SC(=S)N(CC(=O)O)C1=O,47*,2,-6,7,10,-132
O=C(Cc1ccccc1)Nc1cccc([N+](=O)[O-])c1,13,2,1,0,-1,-7
Cn1nnnc1SCC1=C(C(=O)O)N2C(=O)C(NC(=O)Cn3nc(C(F)F)cc3C3CC3)C2SC1 (configuration not stated),.,-1,0,100*,101*,-3
Fc1ccc(NC(=S)Nc2ccccc2OC(F)F)cc1Cl,-5,-2,.,9,-29,-2
CCOC(=O)C1C2COc3ccc(Cl)cc3C2N2C(=O)c3cc(OC)ccc3NC(=O)[C@@]12C (some centres not stated),-8,.,.,2,4,.
NCCCCC1CNC(=O)C(=O)N1CC1CCCCC1 (configuration not stated),15,.,.,5,-2,.
CS(=O)(=O)N(CCC(=O)O)Cc1ccccc1,.,77*,.,-1,3,2
C=C(C)Cc1c(C)c(C#N)c2[nH]c3ccccc3n2c1=O,-8,131*,0,72,61,6
CC(CCc1oc2ccc(Br)cc2c1-c1ccc(C)o1)=NO,6,.,.,-5,89*,.
O=C(CNC(=O)c1cccc(Cl)c1)Nc1ccc(Br)cc1C(=O)c1ccccc1,11,36*,0,0,-14,0
O=c1[nH]nc(-c2ccc(F)cc2)cc1Cc1ccccc1,-2,2,10*,3,-3,7
CCCCNc1c(-c2ccc(SC3CCCCC3)c(OC)c2)nc2ccc(C)cn12,.,174*,1,.,.,2
O=S(=O)(/N=C(\Sc1ccccc1)c1ccccc1)c1ccc(Cl)cc1,.,0,.,.,.,-5
O=C(COC(=O)c1ccccc1Br)NCC1CCCCC1,-3,.,2,0,-4,-7
CCC(C)C1CNC(=S)N1CCC12CC3CC(CC(C3)C1)C2 (configuration not stated),7,.,.,2,9,.
SMILES,Mtb hypoxia rep,PfHsp40 yeast,TcdB GH inh,RN4220 kill,Sa ugtP lethal,MazF activator
C=CCn1c2ccccc2c(=O)c2cc(C#CCC(C)O)ccc21 (configuration not stated),7,.,.,6,4,.
CCN1/C(=C/C=C/c2oc3ccc(-c4ccccc4)cc3[n+]2CC)Oc2ccc(-c3ccccc3)cc21,-194,129*,1,97*,100*,.
C[C@@H]1CN([C@@H](C)CO)C(=O)Cc2cc(NS(C)(=O)=O)ccc2O[C@H]1CN(C)Cc1ccc(Oc2ccccc2)cc1,.,.,0,.,.,.
O=C(C[n+]1cccc(Br)c1)c1ccc(-c2ccccc2)cc1,6,54*,0,-1,2,16
O=c1c2ccccc2nc(-c2cccc(Cl)c2)n1O,-1,236*,.,15,7,11
Cc1csc(NC(=O)CSc2nsc(SCC(=O)Nc3nc(C)cs3)c2C#N)n1,12,1,.,28,-16,45
C[n+]1c(-c2ccccc2)cc2c(=Cc3ccc([N+](=O)[O-])cc3)c3ccccc3n21,.,2,-1,.,.,15
COC(=O)C(=N/Nc1ccccc1C(=O)OC)/C(C)=N/O,.,137*,-2,.,.,6
O=C1/C(=C\c2ccc(O)c(O)c2)SC(=S)N1Cc1ccccc1,21,8,0,76,99*,-57
Cc1[nH]n(C2=NCCS2)c(=O)c1N=Nc1cccc(C(F)(F)F)c1,16,?,2,99*,99*,0
Cc1csc2ncc(C(=O)Nc3ccccc3F)c(=O)n12,1,0,1,3,-4,1
O=C(N[C@@H]1CC[C@H](CCNS(=O)(=O)c2cccc(Cl)c2)O[C@H]1CO)c1ccccc1,.,.,-1,.,.,.
Cc1ccc(NC(=O)C(=O)NCc2ccc(C=NNC(=O)c3c(C)nc4ccccn34)o2)cc1,7,.,.,8,-3,.
CCOC(=O)C1=Nc2cccc3c(O)ccc1c23,.,.,0,.,.,.
CCOC(=O)c1c2c(n(C)c1C)C(=O)C(=O)c1ccc(Br)cc1-2,-73,0,.,95*,95*,20
C[C@@H]1CN([C@H](C)CO)C(=O)c2cc(NC(=O)Cn3cnnn3)ccc2O[C@H]1CN(C)Cc1ccc(C(F)(F)F)cc1,.,.,0,.,.,.
CCCCN1CC[C@@H]2C=CC[C@H](C(=O)OC)[C@@H]2C1=O,4,1,1,3,-2,80*
CC(=NNC(=O)c1ccc(C)s1)c1cccc(NC(=O)COc2ccc(Cl)cc2Cl)c1,.,.,.,-3,-19,.
C=CCc1c(C)nc(C)nc1NN=Cc1ccccc1O,0,.,.,-1,-2,.
CCCCNc1c(-c2ccc(SC3CCCCC3)cc2)nc2ccccn12,4,19,0,-2,4,5
Cc1cc2[nH]c3c4ccccc4nc(C)c3c2cc1C,.,4,2,.,.,-21
C=CCOc1cccc(C2C(C(=O)c3ccc(C)o3)=C(O)C(=O)N2c2nccs2)c1 (configuration not stated),.,3,.,17,11,+
